VDR inhibitor: vitamin D3 receptor (human) inhibition. P11473. VDR-SRC2-3 peptide fluorescence polarization, 2 h. Potency, µM, inactives show max response, negative = inhibition, actives largely listed as inhibitors. 0.93% of 400,000 active; further: on the % scale 0 is the no-effect control and ±100 the full control effect
Target sequence (P11473 whole entry, looked up): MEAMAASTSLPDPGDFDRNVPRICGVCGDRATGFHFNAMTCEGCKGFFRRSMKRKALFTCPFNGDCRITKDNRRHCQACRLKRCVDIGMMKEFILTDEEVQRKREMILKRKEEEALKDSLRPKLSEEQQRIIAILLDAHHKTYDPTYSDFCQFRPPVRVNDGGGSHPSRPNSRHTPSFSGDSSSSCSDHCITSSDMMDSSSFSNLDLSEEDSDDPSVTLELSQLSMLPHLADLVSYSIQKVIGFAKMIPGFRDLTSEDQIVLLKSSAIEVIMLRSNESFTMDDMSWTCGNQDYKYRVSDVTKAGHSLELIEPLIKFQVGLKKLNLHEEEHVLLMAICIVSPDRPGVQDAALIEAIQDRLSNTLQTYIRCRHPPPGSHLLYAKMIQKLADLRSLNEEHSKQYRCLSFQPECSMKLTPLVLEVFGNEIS
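Fluorescence polarization assay measuring small-molecule disruption of VDR binding to the coregulator peptide SRC2-3. Compounds were pin-transferred (23 nl) into the reagent mix and incubated 2 h at room temperature before reading.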
G9a inh: inhibitors of human histone lysine methyltransferase G9a; G9a H3K9 monomethylation, AlphaScreen, 2 h; AID 504332; Potency, µM (series often up to 102 µM), without a hit: at the highest dose activity, negative = inhibition, usual class: inhibitors; 8.8% of 350,000 active; Q96KQ7; further: on the % scale 0 is the no-effect control and ±100 the full control effect; nearly all actives have a fitted effect of over 75% in size
Target sequence (Q96KQ7 913-1193 limits assumed): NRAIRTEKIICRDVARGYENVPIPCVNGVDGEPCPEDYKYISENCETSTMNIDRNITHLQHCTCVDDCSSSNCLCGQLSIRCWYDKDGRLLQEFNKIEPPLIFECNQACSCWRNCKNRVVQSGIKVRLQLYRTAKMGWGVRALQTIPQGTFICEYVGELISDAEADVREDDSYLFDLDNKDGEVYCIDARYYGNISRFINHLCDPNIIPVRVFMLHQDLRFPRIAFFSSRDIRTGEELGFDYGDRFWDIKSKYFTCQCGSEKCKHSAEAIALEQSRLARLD
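Methyltransferase reactions run at room temperature for 2 h (20 nM enzyme, 500 nM biotin-H3K9 peptide, 20 uM SAM) after a 15 min compound preincubation; product detected by AlphaScreen beads and anti-H3K9me1 antibody.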
12-LOX inh: ALOX12 (human) lipoxygenase inhibition. purified 12hLO, xylenol orange hydroperoxide absorbance. Potency, µM (highest dose often 108 µM), for the others: top-dose activity change, negative = inhibition, hits mostly inhibitors. 1.1% of 580,000 active. AID 1671190; further: on the % scale 0 is the no-effect control and ±100 the full control effect
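Hydroperoxide product was detected by ferrous iron/xylenol orange as the 573 to 405 nm absorbance ratio. Arachidonic acid at 40 uM (final) was turned over for 30 min at room temperature by 150 nM human 12hLO, pH 7.0 Hepes buffer, after 15 min compound preincubation.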
Glioma ERSR ind: inducers of ER stress response in human glioma cells; U87-MG GRP78 promoter luciferase reporter, 16 h; Potency, µM, without a hit: top-dose activation, usual class: activators; 0.02% of 420,000 active; AID 602332; further: series mostly up to about 76 µM; % of control where 0% means no effect; nearly all actives have a fitted effect of over 35% in size
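Stably transfected U87-MG glioma cells carrying a GRP78-based luciferase sensor; 16 h compound incubation. Luminescence end-point read 10 min after Bright-Glo addition at room temperature.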
Sfp inh: inhibitors of Bacillus subtilis Sfp phosphopantetheinyl transferase. Potency, µM, for the others: largest response in the series, negative = inhibition, most hits filed as inhibitors. 3.5% of 310,000 active. Biochemical Sfp PPTase activity, qHTS. AID 1490. Q9F4F7;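 further: the enzyme is Sfp with the accession as filed and its product quenches rhodamine fluorescence; 0% = enzyme reaction without inhibitor and -100% = no enzyme wells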
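Reaction rates are the 30-min fluorescence difference (ex 525, em 598 nm) in wells containing 15 nM Sfp, 5 uM rhodamine-CoA and 12.5 uM BHQ-2-YbbR at pH 7.6 with 10 mM MgCl2.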
Active calls of the source: *; [ ] = remark or other dose. This excerpt belongs to a sample that is enriched for hits. The call rests on the fitted dose curve; in most records, active means well fitted curve in the direction sought with a large enough effect; inconclusive means small, poorly fitted or top-dose-only effect, or another doubt; inactive means no such curve, though single readings can be large; an effect the other way counts as inactive or inconclusive. Potency means the concentration at half of the fitted maximal effect.

How did O=C(CCC(=O)NCc1ccccc1)NCc1ccccc1 do in these assays?
VDR inhibitor: -16%; G9a inh: inconclusive; 12-LOX inh: inconclusive; Glioma ERSR ind: -3%; Sfp inh: 18%

Results for Cc1sc(N2CCOCC2)nc1-c1ccc(NS(C)(=O)=O)cc1 ?
12-LOX inh: 35µM*

Results for C(=N\N1CCN(Cc2cccc3ccccc23)CC1)/c1ccco1 ?
VDR inhibitor: -11%; G9a inh: 40µM*; 12-LOX inh: inconclusive; Glioma ERSR ind: 3%; Sfp inh: -17%

What do the screens show for `NNC(=O)c1sc2cc(C(F)(F)F)cnc2c1-c1ccccn1`?
VDR inhibitor: 0%; G9a inh: 5.6µM*; 12-LOX inh: 0%; Glioma ERSR ind: 1%; Sfp inh: -14%

How did CCOC(=O)c1c(C)c(-c2ccccc2)n(CC(=O)N2CCCC2)c1C do in these assays?
VDR inhibitor: -20%; G9a inh: -20%; 12-LOX inh: 22%[57.4 µM]; Glioma ERSR ind: -3%; Sfp inh: 10%

How did CCC(=O)N1N=C(c2ccccc2NS(=O)(=O)CC)CC1c1ccco1 (stereo not drawn) do in these assays?
12-LOX inh: -28%

What do the screens show for `Cc1ccc2c(CN3CCN(c4cccc(Cl)c4)CC3)cc(=O)oc2c1`?
12-LOX inh: -1%

What do the screens show for `N#C/C(=N\Nc1ccc(Cl)cc1)C(=O)c1ccccc1`?
VDR inhibitor: -15%; G9a inh: inconclusive; 12-LOX inh: inconclusive; Glioma ERSR ind: -1%; Sfp inh: 6%

What do the screens show for `CC1(C)CC(=O)C2=C(C1)c1c(ccc3ccccc13)NC2c1cc([N+](=O)[O-])cc([N+](=O)[O-])c1O` (stereo not drawn)?
VDR inhibitor: -6%; G9a inh: inconclusive; 12-LOX inh: 40µM*; Glioma ERSR ind: 0%; Sfp inh: 4µM*

Results for O=C(CSc1ccc2nnc(-c3cccs3)n2n1)N1CCCC1 ?
VDR inhibitor: 11%; G9a inh: 18µM*; 12-LOX inh: -1%; Glioma ERSR ind: -1%; Sfp inh: -21%

Results for Cc1ccc(Nc2nc(N3CCOCC3)nc(N3CCOCC3)n2)cc1 ?
VDR inhibitor: 2%; 12-LOX inh: 4%; Glioma ERSR ind: -2%; Sfp inh: 5%

Results for O=S(=O)([O-])CCC[n+]1c(SCCCS(=O)(=O)O)sc2ccc(Cl)cc21 ?
VDR inhibitor: inconclusive; G9a inh: 25µM*; 12-LOX inh: -20%; Glioma ERSR ind: -4%; Sfp inh: 3.2µM*

How did COc1ccc2[nH]cc(CCNC(=O)C3Cn4cccc4C(=O)N3Cc3cccnc3)c2c1 (stereo not drawn) do in these assays?
12-LOX inh: 37%

Results for c1ccc(SCc2nnc3sc(-c4ccco4)nn23)cc1 ?
12-LOX inh: -20%

How did COc1ccc2[nH]c3c(=S)nc[nH]c3c2c1 do in these assays?
VDR inhibitor: 3%; G9a inh: 3.5µM*; 12-LOX inh: inconclusive; Glioma ERSR ind: 3%; Sfp inh: 50µM*

Results for COc1ccc(C(=O)c2sc3nc(-c4ccccc4)ccc3c2N)cc1OC ?
VDR inhibitor: 7%; G9a inh: inconclusive; 12-LOX inh: 1%; Glioma ERSR ind: -14%; Sfp inh: -3%

What do the screens show for `Cc1ccccc1NC(C)C(=O)N/N=C/c1ccccc1OCc1cccc(Br)c1` (stereo not drawn)?
VDR inhibitor: 11%; G9a inh: -45%[59 µM]; 12-LOX inh: 0%; Glioma ERSR ind: -4%; Sfp inh: 15%

What do the screens show for `CCOc1cc(C(=O)Nc2cc(C)ccn2)cc(OCC)c1OCC`?
VDR inhibitor: 6%; G9a inh: -22%; 12-LOX inh: 1%; Glioma ERSR ind: -3%; Sfp inh: -3%

What do the screens show for `COc1ccc(-c2csc(Cc3nnc(N4CCOCC4)n3-c3ccccc3)n2)cc1`?
VDR inhibitor: 3%; G9a inh: 50µM*; 12-LOX inh: 8%; Glioma ERSR ind: 0%; Sfp inh: -3%

What do the screens show for `Cc1oc(-c2nc(C#N)c(NC3CC3)o2)cc1S(=O)(=O)N(C)C`?
12-LOX inh: 33%

What do the screens show for `CCCc1[nH]nc2c1C(c1ccsc1)C(C#N)=C(N)O2` (stereo not drawn)?
VDR inhibitor: -26%; 12-LOX inh: -23%; Glioma ERSR ind: -4%; Sfp inh: 9%

Results for O=c1[nH]c(=S)c2ncn(-c3ccccc3)c2[nH]1 ?
VDR inhibitor: inconclusive; G9a inh: 25µM*; 12-LOX inh: inconclusive; Glioma ERSR ind: -2%; Sfp inh: 18µM*

What do the screens show for `O=C(Nc1ccccc1C(=O)NC(Cc1ccc(O)cc1)C(=O)O)c1ccccc1` (stereo not drawn)?
VDR inhibitor: -14%; G9a inh: 45µM*; 12-LOX inh: -20%; Glioma ERSR ind: 0%; Sfp inh: 13%

How did Cc1ccc(Cn2ccc(=O)c(OCc3c(Cl)cccc3Cl)c2C)cc1 do in these assays?
VDR inhibitor: 5%; G9a inh: 81%; 12-LOX inh: -17%; Glioma ERSR ind: -1%; Sfp inh: 18µM*

Results for O=C(CCC(=O)c1ccc(Cl)cc1)OCC(=O)c1ccc(OCc2ccccc2)cc1 ?
12-LOX inh: 7%

What do the screens show for `c1ccc(CC2CNC2)cc1`?
12-LOX inh: -1%

Results for S=C1NC2=C(CCCC2=C2SCCS2)C(c2ccccc2)N1 (stereo not drawn) ?
VDR inhibitor: -22%; G9a inh: 10µM*; 12-LOX inh: inconclusive; Glioma ERSR ind: 7%; Sfp inh: -7%

What do the screens show for `Cc1cccc(N=Nc2c(O)[nH]c3ccc(Br)cc23)c1`?
VDR inhibitor: -8%; G9a inh: 45µM*; 12-LOX inh: inconclusive; Glioma ERSR ind: 5%; Sfp inh: 9%

How did O=C(CSc1nc2ccccc2[nH]1)N1CCN(S(=O)(=O)c2ccc(Cl)cc2)CC1 do in these assays?
VDR inhibitor: 3%; G9a inh: 35µM*; 12-LOX inh: 0%; Glioma ERSR ind: -1%; Sfp inh: -23%

Results for COc1cc(/C=C/C(=O)c2c(O)cc(C)oc2=O)ccc1O ?
VDR inhibitor: inconclusive; 12-LOX inh: -6%; Sfp inh: inconclusive

What do the screens show for `Cc1ccc(-n2nnnc2CNS(=O)(=O)c2ccc(Cl)cc2)cc1C`?
12-LOX inh: -41%

How did O=S(=O)(Cc1ccccc1F)CC(O)c1ccccc1 (stereo not drawn) do in these assays?
12-LOX inh: 1%

How did Cc1cc(Br)ccc1OCCOCCN1CCCC1 do in these assays?
VDR inhibitor: inconclusive; 12-LOX inh: -2%; Glioma ERSR ind: 0%; Sfp inh: -4%

How did Cc1ccc(NC(=O)COC(=O)Cc2c[nH]c3ccccc23)cc1F do in these assays?
VDR inhibitor: 17%; G9a inh: 35µM*; 12-LOX inh: inconclusive; Glioma ERSR ind: -3%

What do the screens show for `CC(C)CN1CN(S(=O)(=O)c2cccs2)c2nc3ccccc3nc21`?
G9a inh: 45µM*; 12-LOX inh: -21%; Sfp inh: -21%

How did CN1CCc2c(sc3nc(SCC(=O)N4CCOCC4)n(-c4ccc(Cl)cc4)c(=O)c23)C1 do in these assays?
VDR inhibitor: -6%; G9a inh: 71µM*; 12-LOX inh: 49%; Glioma ERSR ind: -3%; Sfp inh: 5%

From PubChem
